Target: AgAbp1
Assay: SPOT peptide array binding signal intensity (averaged, normalized) (arbitrary units (background-subtracted, floor 0; scale differs between SH3 domains)); higher = stronger binding of the SH3 domain to the peptide
Description: (§1)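 GST-tagged SH3 domains from S. cerevisiae (Sc), A. gossypii (Ag), C. albicans (Ca) and S. pombe (Sp) were incubated at 10 ug/ml overnight at 4 C on cellulose SPOT membranes carrying 292 synthetic 15-mer peptides mined from the S. cerevisiae proteome (cysteines replaced by serines). Binding was detected with anti-GST antibody, HRP secondary and chemiluminescence, quantified with Genespotter, and reported as normalized spot intensities averaged over biological replicates.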

Binder	SPOT peptide array binding signal intensity
VQKRKLPLPGSIASA	40

Target: AgBbc1
Assay: as above
Description: as §1

Binder	SPOT peptide array binding signal intensity
VQKRKLPLPGSIASA	39.2

Target: AgBem1-D1
Assay: as above
Description: as §1

Binder	SPOT peptide array binding signal intensity
VQKRKLPLPGSIASA	7.25

Target: AgBzz1-D1
Assay: as above
Description: as §1

Binder	SPOT peptide array binding signal intensity
VQKRKLPLPGSIASA	47.8

Target: AgBzz1-D2
Assay: as above
Description: as §1

Binder	SPOT peptide array binding signal intensity
VQKRKLPLPGSIASA	90.2

Target: AgCyk3
Assay: as above
Description: as §1

Binder	SPOT peptide array binding signal intensity
VQKRKLPLPGSIASA	0.5

Target: AgFus1
Assay: as above
Description: as §1

Binder	SPOT peptide array binding signal intensity
VQKRKLPLPGSIASA	≤ 0

Target: AgHof1
Assay: as above
Description: as §1

Binder	SPOT peptide array binding signal intensity
VQKRKLPLPGSIASA	24.6

Target: AgHse1
Assay: as above
Description: as §1

Binder	SPOT peptide array binding signal intensity
VQKRKLPLPGSIASA	58.5

Target: AgLsb1
Assay: as above
Description: as §1

Binder	SPOT peptide array binding signal intensity
VQKRKLPLPGSIASA	≤ 0

Target: AgLsb4
Assay: as above
Description: as §1

Binder	SPOT peptide array binding signal intensity
VQKRKLPLPGSIASA	≤ 0

Target: AgMyo5
Assay: as above
Description: as §1

Binder	SPOT peptide array binding signal intensity
VQKRKLPLPGSIASA	6.25

Target: AgNbp2
Assay: as above
Description: as §1

Binder	SPOT peptide array binding signal intensity
VQKRKLPLPGSIASA	≤ 0

Target: AgRvs167
Assay: as above
Description: as §1

Binder	SPOT peptide array binding signal intensity
VQKRKLPLPGSIASA	0.75

Target: AgSho1
Assay: as above
Description: as §1

Binder	SPOT peptide array binding signal intensity
VQKRKLPLPGSIASA	1.5

Target: AgSla1-D1-D2
Assay: as above
Description: as §1

Binder	SPOT peptide array binding signal intensity
VQKRKLPLPGSIASA	6.5

Target: AgSla1-D3
Assay: as above
Description: as §1

Binder	SPOT peptide array binding signal intensity
VQKRKLPLPGSIASA	≤ 0

Target: CaAbp1-D1
Assay: as above
Description: as §1

Binder	SPOT peptide array binding signal intensity
VQKRKLPLPGSIASA	419

Target: CaAbp1-D2
Assay: as above
Description: as §1

Binder	SPOT peptide array binding signal intensity
VQKRKLPLPGSIASA	782

Target: CaBbc1
Assay: as above
Description: as §1

Binder	SPOT peptide array binding signal intensity
VQKRKLPLPGSIASA	442

Target: CaBem1-D1
Assay: as above
Description: as §1

Binder	SPOT peptide array binding signal intensity
VQKRKLPLPGSIASA	13

Target: CaBzz1-D1
Assay: as above
Description: as §1

Binder	SPOT peptide array binding signal intensity
VQKRKLPLPGSIASA	94

Target: CaBzz1-D2
Assay: as above
Description: as §1

Binder	SPOT peptide array binding signal intensity
VQKRKLPLPGSIASA	44.6

Target: CaCyk3
Assay: as above
Description: as §1

Binder	SPOT peptide array binding signal intensity
VQKRKLPLPGSIASA	≤ 0

Target: CaFus1
Assay: as above
Description: as §1

Binder	SPOT peptide array binding signal intensity
VQKRKLPLPGSIASA	≤ 0

Target: CaHof1
Assay: as above
Description: as §1

Binder	SPOT peptide array binding signal intensity
VQKRKLPLPGSIASA	≤ 0

Target: CaHse1
Assay: as above
Description: as §1

Binder	SPOT peptide array binding signal intensity
VQKRKLPLPGSIASA	≤ 0

Target: CaLsb1
Assay: as above
Description: as §1

Binder	SPOT peptide array binding signal intensity
VQKRKLPLPGSIASA	≤ 0

Target: CaLsb4
Assay: as above
Description: as §1

Binder	SPOT peptide array binding signal intensity
VQKRKLPLPGSIASA	≤ 0

Target: CaMyo5
Assay: as above
Description: as §1

Binder	SPOT peptide array binding signal intensity
VQKRKLPLPGSIASA	0.5

Target: CaNbp2
Assay: as above
Description: as §1

Binder	SPOT peptide array binding signal intensity
VQKRKLPLPGSIASA	70

Target: CaRvs167
Assay: as above
Description: as §1

Binder	SPOT peptide array binding signal intensity
VQKRKLPLPGSIASA	2.17

Target: CaRvs167-3
Assay: as above
Description: as §1

Binder	SPOT peptide array binding signal intensity
VQKRKLPLPGSIASA	4.62

Target: CaSho1
Assay: as above
Description: as §1

Binder	SPOT peptide array binding signal intensity
VQKRKLPLPGSIASA	≤ 0

Target: CaSla1-D1-D2
Assay: as above
Description: as §1

Binder	SPOT peptide array binding signal intensity
VQKRKLPLPGSIASA	118

Target: CaSla1-D3
Assay: as above
Description: as §1

Binder	SPOT peptide array binding signal intensity
VQKRKLPLPGSIASA	≤ 0

Target: ScAbp1
Assay: as above
Description: as §1

Binder	SPOT peptide array binding signal intensity
VQKRKLPLPGSIASA	100
